Source: PubChem (National Center for Advancing Translational Sciences (NCATS))
CBFb-RUNX1 inh: qHTS Assay for Compounds Blocking the Interaction Between CBF-beta and RUNX1 for the Treatment of Acute Myeloid Leukemia | Runt-related transcription factor 1 (Homo sapiens) + Core-binding factor subunit beta … | AlphaScreen CBFb-His/RUNX1-biotin binding, biochemical | Potency, µM (titrated, usually from 59.8 µM), for inactives: top-dose activity, negative = inhibition, actives largely listed as inhibitors | 230,000 tested, under 10 active; further: % of control where 0% means no effect
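Inhibition was taken as any reduction in AlphaScreen signal from the CBF-beta–RUNX1 pair (His and biotin tags, 30 nM each), measured after compound (15 min) and bead (90 min) incubations at room temperature.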
CtBP-E1A blk: qHTS Assay for Inhibitors of the CtBP/E1A Interaction. CtBP / adenovirus E1A interaction (AlphaScreen). AlphaScreen GST-E1A/His-CtBP binding, 1536-well; active compounds read low. activity change, % (no concentration beside the values). actives 0.49% (n = 340,000). AID 651724, 2012; in the data active means activity change below about -65%; inconclusive means mostly about -30% to -63%; further: on the % scale 0 is the no-effect control and ±100 the full control effect
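GST-E1A and His-tagged CtBP (125 nM each as 5X stock) were preincubated with pin-transferred compound for 2 h at 37 °C in the dark, then glutathione donor and nickel acceptor beads were added for 1 h before AlphaScreen reading.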
RORgamma inh: qHTS for inhibitors of ROR gamma transcriptional activity; Nuclear receptor ROR-gamma (Mus musculus), P51450; Potency, µM (titrated, usually from 53.6 µM), for the others: top-dose activity change, negative = inhibition, hits mostly inhibitors; actives 5.4% (n = 310,000); Drosophila S2 Gal4-RORgamma UAS-luciferase reporter, 20 h; further: potency means the concentration at half of the fitted maximal effect; on the % scale 0 is the no-effect control and ±100 the full control effect; nearly all actives have a fitted effect of over 60% in size
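ROR gamma transcriptional activity was tracked as Gal4-UAS luciferase output in stably transfected Drosophila Schneider cells, with compound added 1 hr before 700 uM copper sulfate induction and a 20 hr ambient-temperature incubation.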
MBNL1 CUG block: qHTS Assay for Inhibitors of MBNL1-poly(CUG) RNA binding; TR-FRET MBNL1-His/biotin-(CUG)12 binding, 665/545 ratio; AID 2675, 2010; Potency, µM (top dose mostly 57.5 µM), inactives show top-dose activity change, negative = inhibition, usual class: inhibitors; actives 0.036% (n = 280,000); Muscleblind-like protein 1 (Homo sapiens), Q9NR56; active means well fitted inhibition curve with a large enough effect in the signal ratio, with a control signal flat, not every such curve was filed as active; inconclusive means small, poorly fitted or top-dose-only effect, or effect the other way, or a change in a side signal; inactive means no such curve, though single readings can be large or run the other way; the % refers to the signal ratio; further: potency means the concentration at half of the fitted maximal effect; on the % scale 0 is the no-effect control and ±100 the full control effect
Target sequence (Q9NR56 whole entry, looked up): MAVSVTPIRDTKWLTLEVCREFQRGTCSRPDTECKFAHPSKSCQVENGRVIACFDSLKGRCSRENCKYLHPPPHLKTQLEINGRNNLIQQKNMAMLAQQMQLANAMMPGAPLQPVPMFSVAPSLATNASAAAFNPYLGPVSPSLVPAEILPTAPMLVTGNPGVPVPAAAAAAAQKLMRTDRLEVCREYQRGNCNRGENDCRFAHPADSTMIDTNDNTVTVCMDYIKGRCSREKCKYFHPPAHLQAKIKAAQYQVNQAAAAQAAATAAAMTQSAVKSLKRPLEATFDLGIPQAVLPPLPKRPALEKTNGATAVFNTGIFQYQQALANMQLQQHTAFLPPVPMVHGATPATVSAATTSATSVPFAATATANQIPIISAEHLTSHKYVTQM
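MBNL1-His + Biotin-(CUG)12, cpd titration 92 nM–58 uM; Tb anti-His Ab 0.055 ng/ul, SA-XL665 5 nM (final); 60 min RT; ratiometric 665/545 nm, Ex 340 nm; normalized to buffer and full-complex controls.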
Six1-Eya2 inh: qHTS Assay for Inhibitors of the Six1/Eya2 Interaction; actives 0.56% (n = 360,000); AlphaScreen GST-Six1/His-Eya2 binding, biochemical; active compounds read low; activity change, % (concentration not given with the values); in the data active means activity change below about -65%; inconclusive means mostly about -30% to -63%; further: on the % scale 0 is the no-effect control and ±100 the full control effect
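AlphaScreen luminescence read after one hour at 37 °C in darkness. Pin-transferred compounds met GST-Six1 and His-Eya2 protein (5X stock 250 nM/500 nM) plus glutathione donor and Ni-chelate acceptor beads (5X, 50 ug/mL).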
VP16 counter: VP16 counterscreen qHTS for inhibitors of ROR gamma transcriptional activity; Drosophila S2 Gal4-VP16 UAS-luciferase, luminescence, 20 h; Potency, µM (top dose mostly 53.6 µM), for inactives: at the highest dose activity, negative = inhibition, actives largely listed as inhibitors; actives 3.5% (n = 310,000);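 further: Gal4-VP16 expression switched on by copper sulfate through the metallothionein promoter; potency means the concentration at half of the fitted maximal effect; on the % scale 0 is the no-effect control and ±100 the full control effect; nearly all actives have a fitted effect of over 50% in size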
* hit, by the source's call; ? = inconclusive; nt = no result given; [ ] = dose if it differs, or a comment. Rows were chosen to be rich in hits. Some 5.5% of all compounds tested hit in one or more screens of this group. Unless noted, the call rests on the fitted dose curve; in most records, active means well fitted curve in the direction sought with a large enough effect; inconclusive means small, poorly fitted or top-dose-only effect, or another doubt; inactive means no such curve, though single readings can be large; an effect the other way counts as inactive or inconclusive.

SMILES	CBFb-RUNX1 inh	CtBP-E1A blk	RORgamma inh	MBNL1 CUG block	Six1-Eya2 inh	VP16 counter
c1cc(-c2ccc(N3CCOCC3)cc2)n2ccnc2c1	nt	-15	nt	nt	-2	nt
Cc1occc1C(=O)N/N=C/c1sc(N2CCOCC2)nc1-c1ccccc1	-11%	-15	13µM*	18%	12	?
COc1cc(OC)c(NC(=S)Nc2cccc(C)c2)cc1Cl	-4%	-6	10µM*	-19%	-4	?
O=C(c1cc(-c2ccc(Cl)cc2Cl)on1)N1CCCCCC1	nt	10	8.9µM*	1%	17	?
COc1ccc(C(=O)Nc2cccc(C(=O)O)c2)cc1S(=O)(=O)N1CCCC1	nt	6	15%	7%	5	-8%
COc1ccc(CCNc2cc(N3CCN(C(=O)c4ccc(C)cc4)CC3)ccc2[N+](=O)[O-])cc1OC	3%	nt	?	nt	nt	-28%
O=C(NC(=S)Nc1ccc(CN2CCOCC2)cc1)c1ccc([N+](=O)[O-])cc1	-18%	-1	14µM*	?	-12	10µM*
CCOC(=O)C1(CCCc2ccccc2)CCN(C(=O)C2CCCN(C(N)=O)C2)CC1 (centres undefined)	8%	4	-3%	-4%	6	13%
Cc1cccc(C)c1NC(=O)NS(=O)(=O)c1ccccc1	nt	3	nt	nt	-7	nt
COCCNC(=O)c1cc(-c2ccccc2)sc1N	nt	-25	nt	nt	-1	nt
COc1ccccc1NC(=S)NCCc1ccc(OC)c(OC)c1	nt	5	?	-9%	1	-13%
CCCCCCCCCCOC(=O)Cn1c(COc2ccc(Cl)cc2)[n+](C)c2ccccc21	nt	nt	?	-9%	-6	?
Cc1ccc(NC(=S)NC(=O)/C=C/c2ccco2)c(O)c1	?	-12	8.9µM*	16%	-7	?
Brc1ccc(OCc2cn3ccccc3n2)cc1	1%	0	10µM*	3%	16	-4%
CC(C)CN(CC(C)C)C(=S)Nc1ccc(Cl)cc1	-3%	-2	4µM*	-4%	5	20µM*
FC(F)(F)c1ccccc1C1C2=C(Nc3ncnn31)c1ccccc1CCC2 (centres undefined)	-1%	nt	-151%	5%	nt	4.5µM*
CCn1cc(C2=NC(C)CO2)c2ccccc21 (centres undefined)	-2%	-3	10µM*	-2%	2	-28%
COC(=O)c1ccc(C)c(NC(=S)NCc2ccc(Cl)cc2)c1	-1%	1	8.9µM*	?	6	14µM*
CCOc1ccccc1NC(=S)Nn1cnnc1	nt	-9	-34%	2%	-13	-15%
COc1cc(/C=N/NC(=S)Nc2cccc(Cl)c2C)ccc1OCC(=O)N1CC(C)OC(C)C1 (centres undefined)	-18%	-5	1.6µM*	9%	-3	2.5µM*
COc1ccc(C(=O)NCCn2cc(SCC(=O)NCc3ccco3)c3ccccc32)cc1	-9%	-5	10µM*	-8%	-3	-23%
O=C(CSc1cccc2cccnc12)Nc1ccc(S(=O)(=O)N2CCOCC2)cc1	-3%	-93*	5.6µM*	?	-88*	?
